Mcl-1 Bim block: inhibitors of Bim peptide binding to Mcl-1, primary screen, biochemical, bead-based flow cytometry, multiplex; Induced myeloid leukemia cell differentiation protein Mcl-1 (Homo sapiens), Q07820; Bim peptide-Mcl-1 binding; inhibition, % at 10 µM; hit rate 0.1% among 190,000; in the data active = inhibition above about 40%;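 also: 0% = no compound tracer wells and 100% = peptide blocker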
Target sequence (Q07820 whole entry, looked up): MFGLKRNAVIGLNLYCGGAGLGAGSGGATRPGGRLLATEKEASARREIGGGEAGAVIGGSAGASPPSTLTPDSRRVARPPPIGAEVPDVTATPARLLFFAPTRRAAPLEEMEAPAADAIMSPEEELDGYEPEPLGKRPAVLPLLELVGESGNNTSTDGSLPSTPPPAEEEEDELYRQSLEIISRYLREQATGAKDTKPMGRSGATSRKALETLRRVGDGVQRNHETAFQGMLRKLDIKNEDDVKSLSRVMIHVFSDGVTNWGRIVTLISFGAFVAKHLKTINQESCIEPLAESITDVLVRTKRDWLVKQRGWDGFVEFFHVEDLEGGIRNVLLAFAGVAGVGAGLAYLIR
NCF1 inh: p47phox/p22phox peptide binding inhibitors, primary screen, biochemical, uHTS, NADPH oxidase regulatory subunit. Neutrophil cytosol factor 1 (Homo sapiens), P14598. fluorescence polarization, 2 h. inhibition, % at 24.7 µM. hit rate 0.53% among 220,000. AID 1274, 2008;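 active = inhibition above about 30%, limit read from the data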;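 also: 0% = p47phox with labelled peptide and 100% = labelled peptide alone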
Mcl1 Bid PPI: Mcl-1/Bid binding inhibitors, primary screen, biochemical, TR-FRET, 1536-well. Induced myeloid leukemia cell differentiation protein Mcl-1 (Homo sapiens), Q07820. TR-FRET Mcl-1/Bid-Dy647 peptide binding. inhibition, % at 21.7 µM. hit rate 0.97% among 220,000. AID 1021, 2008;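 active = compounds that cut the binding signal by more than half at the single screening dose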;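 also: His-tagged Mcl-1 with europium anti-His antibody binding Bid BH3 peptide; 0% = Mcl-1 plus peptide wells and 100% = peptide-only wells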
Mcl1 Noxa PPI: Mcl-1/Noxa binding inhibitors, primary screen, biochemical, TR-FRET, 1536-well | Induced myeloid leukemia cell differentiation protein Mcl-1 (Homo sapiens), Q07820 | TR-FRET Mcl-1/Noxa peptide binding, 2 h | inhibition, % at 21.7 µM | hit rate 1.5% among 220,000 | AID 1022, 2008;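 active = compounds that cut the protein-peptide binding signal by more than 50% relative to plate controls in a single-dose test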;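 also: His-tagged Mcl-1 with rhodamine Noxa BH3 peptide and terbium anti-His antibody; 0% = Mcl-1 plus Noxa peptide wells and 100% = peptide-only wells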
14-3-3 Bad PPI: inhibitors of 14-3-3 zeta/Bad binding, primary screen, biochemical, TR-FRET, bovine 14-3-3 zeta | 14-3-3 protein zeta/delta (Bos taurus), P63103 | TR-FRET 14-3-3zeta/Dy647-pBad peptide displacement, 1 h | inhibition, % at 21.7 µM | hit rate 0.71% among 220,000 | AID 781, 2007;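 active = inhibition above about 70%, limit read from the data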;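 also: 0% = full 14-3-3 plus peptide FRET controls and 100% = background without 14-3-3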
Target sequence (P63103 whole entry, looked up): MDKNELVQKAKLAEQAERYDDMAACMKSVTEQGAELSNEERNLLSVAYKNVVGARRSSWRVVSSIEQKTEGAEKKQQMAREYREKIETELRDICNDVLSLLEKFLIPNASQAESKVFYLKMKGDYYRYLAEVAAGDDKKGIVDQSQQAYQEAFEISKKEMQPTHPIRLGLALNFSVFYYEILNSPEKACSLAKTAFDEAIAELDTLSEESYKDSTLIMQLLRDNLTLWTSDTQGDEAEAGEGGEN
Numbers without * were called inactive; . = not tested or not shown; + = active, no number. Compounds with a hit are over-represented: about 3.1% of the library has one in this group of screens.

SMILES | Mcl-1 Bim block | NCF1 inh | Mcl1 Bid PPI | Mcl1 Noxa PPI | 14-3-3 Bad PPI
CC1CCCC(NC(=O)COC(=O)c2ccccc2[N+](=O)[O-])C1C (stereo not drawn) | 5 | 43* | 12 | 6 | 1
Cc1ccc(C(=O)Oc2ccc(-c3nccc(-c4ccccn4)n3)cc2)cc1 | -3 | 11 | 55* | -53 | 15
COc1cc(CNn2nnnc2N)ccc1OCC(=O)NC(C)(C)C | 1 | 0 | -26 | -14 | 1
O=C(O)CCSc1nnc(SCC(=O)NCC(F)(F)F)s1 | -4 | -8 | -35 | 14 | 7
COc1cc(-c2nc3ccccn3c2/N=C/c2ccccc2)ccc1O | -5 | -14 | -20 | 14 | -26
CCOC(=O)C1CCN(C(=O)Nc2ccc3nc(-c4ccco4)c(-c4ccco4)nc3c2)CC1 | 19 | -12 | 25 | 97* | 32
CCN(CC)c1ccc(/C=N/N2CCN(Cc3ccccc3)CC2)cc1 | -3 | -29 | -8 | 75* | 5
CC1CCCN(C(=O)c2cccc(S(=O)(=O)Nc3cc(C(F)(F)F)ccc3Cl)c2)C1 (stereo not drawn) | 17 | -8 | 27 | 13 | 90*
CC(C)CCn1c(S(=O)(=O)O)nc2ccccc21 | 0 | -5 | 8 | 15 | 75*
Cc1cc(C)c2sc(NC(=O)c3ccc(N4C(=O)CCC4=O)cc3)nc2c1 | . | -19 | -21 | -3 | -9
CCOc1ccc(-c2csc(Cn3c(CN4CCN(C)CC4)nc4ccccc4c3=O)n2)cc1 | -11 | -5 | 36 | 41 | 15
Cc1ccc2cc(C)c3nnc(SCC(=O)Nc4nc5c(s4)CCCC5)n3c2c1 | -5 | -7 | 2 | 24 | 6
COc1cc(CN2CCN(C(=O)CC(C)C)CC2)cc(OC)c1OC | -4 | 0 | 27 | 13 | 80*
COc1ccccc1N1C(=O)C2ON(c3ccccc3)C(c3ccc(N(C)C)cc3)C2C1=O (stereo not drawn) | 11 | -48 | -6 | 78* | 3
COc1ccccc1C(=O)Nc1ccc(N2CCCCC2)cc1 | -6 | -12 | -25 | 11 | 13
O=c1[nH]c(=S)[nH]c(O)c1N=Nc1ccc(-c2ccccc2)cc1[N+](=O)[O-] | -1 | 70* | -41 | 92* | -6
O=[N+]([O-])c1c(Nc2ccccn2)cc(Cl)c2nonc12 | . | -8 | -39 | 57* | -1
COC(=O)c1cc(=O)n(Cc2ccc(F)cc2)c(=Nc2ccccc2)s1 | . | 6 | -21 | 52* | 1
COC/C=C/C1=CC2=CC(=O)C(C)(OC(=O)C3CCCC3)C(=O)C2=CO1 (stereo not drawn) | . | -51 | -48 | 49 | 1
COc1cnn(-c2ccc(C)cc2)c(=O)c1SCc1ccccc1 | -5 | -3 | -27 | -148 | 11
Clc1ccc(OCc2nnc(-c3ccccc3Br)o2)cc1 | 8 | -39 | -1 | 19 | 1
O=C(O)CCCC(=O)NCc1c(Cl)cccc1Sc1ccc(Cl)cc1 | . | 34* | 10 | 0 | -4
CCCCC(c1nnnn1Cc1ccco1)N1CCN(C(=O)c2ccco2)CC1 (stereo not drawn) | 0 | -7 | 2 | 17 | 85*
COc1ccc(CNC(=O)c2noc(C(C)C)c2[N+](=O)[O-])cc1 | -2 | 6 | -25 | 37 | 3
COc1ccc(NC(=O)CSc2ccc3c4c(cccc24)C(=O)c2ccccc2-3)cc1 | -2 | -51 | 45 | 18 | 28
SMILES | Mcl-1 Bim block | NCF1 inh | Mcl1 Bid PPI | Mcl1 Noxa PPI | 14-3-3 Bad PPI
O=C(O)C1CCCCC1C(=O)NCCCn1ccnc1 (stereo not drawn) | -3 | 36* | -50 | -2 | 3
Cc1ccccc1C(C(=O)NC1CCCCC1)N(C(=O)CNC(=O)c1ccco1)c1cccnc1 (stereo not drawn) | 0 | -3 | -8 | -8 | 0
COc1ccc(NC(=O)Nc2nnc(CC(=O)NCc3ccccc3)s2)cc1 | 0 | 7 | 91* | 1 | -10
CCNc1nc(NCC)nc(C(=O)Nc2ccccc2)n1 | -2 | -61 | -48 | 65* | -12
Cn1c(SCC(=O)Nc2ccc3nc(SCC(=O)N4CCCC4)sc3c2)nnc1-c1ccc(N)cc1 | 0 | -6 | 24 | 100* | -2
COc1ccc(Nc2c(C)cccc2C)cc1 | 0 | 3 | -24 | -3 | 11
COc1cccc(CNc2ccc(F)c(Cl)c2)c1O | -1 | -12 | -98 | 21 | -9
CC(OC(=O)c1cc(=O)[nH]c2ccccc12)c1ccccc1 (stereo not drawn) | -2 | -11 | 4 | 16 | 13
O=C(O)c1ccc(-n2cccc2/C=C2/NC(=O)N(c3cccc(Cl)c3)C2=O)cc1 | 0 | -26 | -41 | 74* | 80*
CNC[C@H](O)c1cccc(O)c1 | -1 | -6 | -4 | 22 | 3
CCCCn1c(NCc2ccc3c(c2)OCO3)nc2ccccc21 | 0 | -3 | -8 | 66* | 1
CCOC(=O)c1c(C)[nH]c(C(=O)OCC(=O)c2c(N)n(C)c(=O)n(C)c2=O)c1C | 0 | -11 | -22 | -2 | -9
S=c1[nH]nc(-c2ccccn2)n1/N=C/c1c(Cl)cccc1Cl | . | 0 | -47 | 20 | -5
CC(=O)Nc1sc(N/N=C\c2ccc(O)cc2)nc1-c1cccs1 | . | -10 | -71 | 104* | 4
CCc1ccc(Nc2nnc(SCC(=O)Nc3sccc3C(N)=O)s2)cc1 | -3 | -19 | -18 | 53* | -10
O=C(CN1C(=O)C2CCCCN2C(=O)c2ccccc21)Nc1ccc(F)cc1 (stereo not drawn) | 0 | 6 | 1 | 15 | -3
COc1c(Cl)cc(Cl)cc1CNCCO | -1 | -5 | -2 | 8 | -2
CCCN(C(=O)c1cc2c(s1)CCC2)c1c(N)n(Cc2ccccc2)c(=O)[nH]c1=O | . | 1 | -24 | 62* | 12
